Assay results published in PubChem BioAssay (Tox21).
Active and inactive are the calls of the source. The call rests on the fitted dose curve.

Each molecule was assayed against Thyrotropin-releasing hormone receptor (Homo sapiens) (UniProt P34981) (assay: qHTS assay to identify small molecule agonists of the thyrotropin-releasing hormone receptor (TRHR) signaling pathway (AID 1346891;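 on activation: HEK293 cells expressing TRHR with calcium dye readout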)). Conditions: TRHR-HEK293 calcium fluorescence, agonist mode; series mostly up to 57.6 µM; activation: at the top concentration.
Source text: National Center for Advancing Translational Sciences [NCATS] NIH Chemical Genomics Center [NCGC] U.S. Environmental Protection Agency [EPA] National Institutes of Environmental Health Sciences [NIEHS] National Toxicology Program [NTP] Assay overview: Thyrotropin-releasing hormone (TRH) receptor (TRHR) is a G-protein-coupled receptor which binds the tripeptide thyrotropin releasing hormone. TRHR is found in the brain and, when bound by TRH, acts (through phospholipase C) to increase intracellular inositol trisphosphate. It plays a crucial role in the anterior pituitary where it controls the synthesis and secretion of thyroid stimulating hormone and prolactin. The TRHR-Hek293 assay is a cell-based assay, and it has the potential to screen G protein-coupled receptors. A compound/drug can either activate (agonist) or suppress (antagonist) GPCRs that can be monitored by levels of intracellular calcium. Using this assay, the Tox21 10K compound library was screened to identify potential TRHR agonists.
Assay Protocol Summary: The TRHR-Hek293 cells were dispensed at 1500cells/4uL/well in 1536-well black-clear bottom plates using a Multidrop dispenser. After the assay plates were incubated at a 37 C/5% CO2 incubator for 18 hours, 4 uL of Dye-Loading Solution was added to each well. The plates were incubated at 37 C for 2 hours. For agonist mode, 23 nL of compounds dissolved in DMSO, positive controls or DMSO only was transferred to the assay plate by a pin tool. The fluorescence intensity in the plates was measured using FDSS 7000EX kinetic plate reader for 3 min at 1 sec intervals. Each test compound was measured at 15 concentrations and in triplicates.
On the % scale 0 is the no-effect control and ±100 the full control effect; potency means the concentration at half of the fitted maximal effect.

Chain of Thyrotropin-releasing hormone receptor (Homo sapiens) (P34981 whole entry, looked up): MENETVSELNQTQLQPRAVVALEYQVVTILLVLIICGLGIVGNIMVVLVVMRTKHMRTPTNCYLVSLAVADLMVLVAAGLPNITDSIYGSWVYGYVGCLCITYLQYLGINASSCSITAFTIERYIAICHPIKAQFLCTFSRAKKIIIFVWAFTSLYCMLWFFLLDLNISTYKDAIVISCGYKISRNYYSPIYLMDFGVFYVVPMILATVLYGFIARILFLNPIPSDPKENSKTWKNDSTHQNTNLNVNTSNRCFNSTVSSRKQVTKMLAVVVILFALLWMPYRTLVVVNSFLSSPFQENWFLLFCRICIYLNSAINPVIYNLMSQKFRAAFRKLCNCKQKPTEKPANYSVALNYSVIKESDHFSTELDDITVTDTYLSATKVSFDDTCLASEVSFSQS

SMILES	activation	Potency
CCCCCCc1ccc(N)cc1	0.116% (inactive)	
CC(=O)c1ccc2c(c1)[C@H](NC(=O)c1ccc(F)cc1)[C@@H](O)C(C)(C)O2	-1.16% (inactive)	
COc1ccc(OC)c(OC)c1	-0.523% (inactive)	
CCCCCCCCCO	0.128% (inactive)	
CC[C@H](C)[C@H](N)C(=O)O	-0.0609% [at 26.5 µM] (inactive)	
CCCCOC(O)CC (stereo not given)	0.0129% (inactive)	
CCC(C)N(C)C(=O)c1cc2ccccc2c(-c2ccccc2Cl)n1 (stereo not given)	0.187% [at 26.5 µM] (inactive)	
CN(C)CCCNCCCN	0.0349% (inactive)	
C[Si](C)O[Si](C)(C)O[Si](C)(C)O[Si](C)C	0.529% (inactive)	
COCCCCCCCCOCCC[Si](C)(O[Si](C)(C)C)O[Si](C)(C)C	1.4% (inactive)	
NC(N)=N/N=C/c1c(Cl)cccc1Cl	1.98% [at 26.5 µM] (inactive)	
CC(=O)O[C@H]1C[C@@H]2CC[C@@H]3[C@H](CC[C@@]4(C)[C@H]3C[C@H]([N+]3(C)CCCCC3)[C@@H]4OC(C)=O)[C@@]2(C)C[C@@H]1N1CCCCC1	1.76% [at 26.5 µM] (inactive)	
O=C(O)Cc1cc(I)c(Oc2ccc(O)c(I)c2)c(I)c1	0.159% (inactive)	
CCCCc1cc2ccccc2c(OCCN(C)C)n1	25.9% [at 26.5 µM] (inactive)	
Cc1cccc(C(C)(C)C)c1O	0.481% (inactive)	
COCCO	-0.291% (inactive)	
NCCCOCCOCCOCCCN	-0.0934% (inactive)	
CC[C@@H]1C[C@H](N(Cc2cc(C(F)(F)F)cc(C(F)(F)F)c2)C(C)=O)c2cc(C(F)(F)F)ccc2N1C(=O)OC(C)C	-0.372% (inactive)	
C=CC[N+]1([C@H]2C[C@H]3[C@@H]4CC[C@H]5C[C@H](OC(C)=O)[C@@H](N6CCCCC6)C[C@]5(C)[C@H]4CC[C@]3(C)[C@H]2OC(=O)CC)CCCCC1	0.151% [at 26.5 µM] (inactive)	
CC(C)(C)c1cc(CO)cc(C(C)(C)C)c1O	-0.0449% (inactive)	

SMILES	activation	Potency
Cc1cccc(OCCOc2cccc(C)c2)c1	-0.0194% (inactive)	
CC(=O)NCCCS(=O)(=O)O		11.9 µM (active)
CC1(C)[C@H]2CC[C@]1(C)[C@H](O)C2	0.0512% (inactive)	
COC(Cc1ccccc1)OC	-0.904% (inactive)	
Cc1ncsc1CCO	0.245% (inactive)	
Cc1cccc(Oc2ccccc2)c1	0.0946% (inactive)	
CC(C)NCC(O)COc1ccc(CC(N)=O)cc1 (stereo not given)	-1.1% (inactive)	
Oc1ccc(O)c2c(O)cccc12	0.124% (inactive)	
CCN(CC)CCc1nc(-c2ccccc2)no1	0.0445% [at 26.5 µM] (inactive)	
CCCCCCCCN(C)C	-1.1% (inactive)	
CCCCCCCCCCCCCCCCCBr	-0.232% [at 11.8 µM] (inactive)	
O=C1c2cccc(O)c2C(=O)c2c(O)cc(CO)cc21	0.109% (inactive)	
O=C(NN1CCCC1)NS(=O)(=O)c1ccc(Cl)cc1	-0.461% [at 26.5 µM] (inactive)	
CC(C)(C)c1cc(O)c(C(C)(C)C)cc1O	24.3% (inactive)	
CC(=O)O[C@@H]1C(=O)O[C@@H]2[C@H]1OC(=O)[C@@H]2OC(C)=O	-0.0315% [at 26.5 µM] (inactive)	
O=C(C(=O)c1ccc(Br)cc1)c1ccc(Br)cc1	0.083% [at 11.8 µM] (inactive)	
Cn1c(N)nc2nc[nH]c2c1=O	1.06% (inactive)	
N#Cc1cc2ccccc2c2ccccc12	0.117% (inactive)	
COc1ccc2[nH]c(S(=O)Cc3ncc(C)c(OC)c3C)nc2n1 (stereo not given)	-0.238% [at 26.5 µM] (inactive)	
N#CCc1cccc(C(F)(F)F)c1	-0.145% (inactive)	
